Common to all, as to experiment: DAPPL (digital affinity profiling via proximity ligation, sequencing); 10 mM Tris-HCl pH 7.5, 50 mM NaCl, 1 mM DTT, 4% glycerol, room temperature, 30 min; GST-TFs on glutathione beads, 16-mer random dsDNA library, 0.1% formaldehyde crosslink after washing; high values mean tight binding
One assay addresses T1, FEV (Homo sapiens, UniProt Q99581 1-238).
T1 sequence: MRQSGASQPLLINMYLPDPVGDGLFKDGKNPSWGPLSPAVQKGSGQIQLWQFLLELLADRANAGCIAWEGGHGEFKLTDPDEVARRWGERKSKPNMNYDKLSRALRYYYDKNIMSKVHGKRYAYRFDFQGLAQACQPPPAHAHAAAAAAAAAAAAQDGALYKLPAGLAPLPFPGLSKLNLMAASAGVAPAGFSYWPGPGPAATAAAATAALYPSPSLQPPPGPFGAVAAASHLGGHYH
The settings on record: protein: recombinant; tags: N-terminal GST; dsDNA, one strand shown. A digest of the protocol: (§1)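 Pools of DNA-barcoded human transcription factors, expressed in yeast as GST fusions on glutathione beads and combined with a tag-only sample, were incubated with 200 nmole of a 16-mer random double-stranded DNA library. Incubation took 30 min at room temperature in Tris/NaCl/DTT/glycerol buffer and was followed by washing, 0.1% formaldehyde crosslinking, proximity ligation (BsaI/T4 ligase, 1 h, 37 °C), PCR amplification and sequencing on an Illumina NextSeq500. Binding signal is the ratio of a hexamer's read frequency for a factor to its frequency for the tag-only sample.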

The target of another assay is ETV5 (Homo sapiens, UniProt P41161 1-510). Conditions: protein: recombinant; tags: N-terminal GST; dsDNA, one strand shown. In short, it runs like this: as §1
The target of another assay is HSF1 (Homo sapiens, UniProt Q00613 1-529). Conditions: protein: recombinant; tags: N-terminal GST; chain copies: 3; dsDNA, one strand shown. A digest of the protocol: as §1
A further assay concerns the target T2, SPIC (Homo sapiens, UniProt Q8N5J4 1-248).
T2 sequence: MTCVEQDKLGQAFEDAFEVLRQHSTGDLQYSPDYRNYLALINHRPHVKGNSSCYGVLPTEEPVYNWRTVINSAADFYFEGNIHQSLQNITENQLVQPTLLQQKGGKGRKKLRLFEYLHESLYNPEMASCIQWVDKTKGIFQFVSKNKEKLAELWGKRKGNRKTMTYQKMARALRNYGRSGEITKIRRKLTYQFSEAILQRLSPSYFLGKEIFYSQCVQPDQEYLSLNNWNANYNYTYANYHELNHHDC
Conditions: protein: recombinant; tags: N-terminal GST; dsDNA, one strand shown. In short, it runs like this:
as §1

The next assay concerns the target ELF4 (Homo sapiens, UniProt Q99607 1-663). Conditions: protein: recombinant; tags: N-terminal GST; dsDNA, one strand shown. In short, it runs like this: as §1
A further assay deals with T3, ELK4 (Homo sapiens, UniProt P28324-2 1-405).
T3 sequence: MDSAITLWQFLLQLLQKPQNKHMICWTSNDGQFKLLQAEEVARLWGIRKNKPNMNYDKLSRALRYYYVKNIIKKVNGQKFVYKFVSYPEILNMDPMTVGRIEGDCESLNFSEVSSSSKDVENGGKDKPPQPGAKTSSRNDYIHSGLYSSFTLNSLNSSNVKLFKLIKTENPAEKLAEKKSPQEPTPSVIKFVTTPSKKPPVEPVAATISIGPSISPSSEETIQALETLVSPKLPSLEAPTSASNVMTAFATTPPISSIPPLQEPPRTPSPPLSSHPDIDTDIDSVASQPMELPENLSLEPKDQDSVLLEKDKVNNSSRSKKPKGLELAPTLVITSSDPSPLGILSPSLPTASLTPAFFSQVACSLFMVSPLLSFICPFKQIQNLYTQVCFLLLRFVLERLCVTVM
Conditions: protein: recombinant; tags: N-terminal GST; dsDNA, one strand shown. In short, it runs like this:
as §1

The next assay concerns the target T4, ETV2 (Homo sapiens, UniProt O00321 1-342).
T4 sequence: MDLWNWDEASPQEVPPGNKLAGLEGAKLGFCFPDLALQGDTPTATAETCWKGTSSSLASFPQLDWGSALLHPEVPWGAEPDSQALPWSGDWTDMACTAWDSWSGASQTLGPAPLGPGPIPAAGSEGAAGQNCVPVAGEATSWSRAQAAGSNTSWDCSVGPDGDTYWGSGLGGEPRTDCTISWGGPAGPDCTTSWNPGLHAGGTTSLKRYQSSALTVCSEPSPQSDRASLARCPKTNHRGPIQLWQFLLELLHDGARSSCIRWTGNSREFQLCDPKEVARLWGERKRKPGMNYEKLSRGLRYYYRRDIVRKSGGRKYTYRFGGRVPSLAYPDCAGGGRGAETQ
Conditions: protein: recombinant; tags: N-terminal GST; dsDNA, one strand shown. In short, it runs like this:
as §1

The target in a further assay is T5, ELF3 (Homo sapiens, UniProt P78545 1-371).
T5 sequence: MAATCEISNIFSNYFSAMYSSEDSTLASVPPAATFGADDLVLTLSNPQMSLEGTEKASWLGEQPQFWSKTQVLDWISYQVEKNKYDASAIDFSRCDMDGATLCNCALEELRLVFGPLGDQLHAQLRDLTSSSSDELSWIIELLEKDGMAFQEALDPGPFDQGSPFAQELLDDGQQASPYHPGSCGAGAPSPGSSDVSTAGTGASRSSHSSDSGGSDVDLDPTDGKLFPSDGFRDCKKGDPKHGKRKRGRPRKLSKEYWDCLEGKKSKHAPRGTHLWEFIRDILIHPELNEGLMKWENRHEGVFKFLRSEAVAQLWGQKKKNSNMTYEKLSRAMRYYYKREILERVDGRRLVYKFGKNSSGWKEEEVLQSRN
The settings on record: protein: recombinant; tags: N-terminal GST; dsDNA, one strand shown. In short, it runs like this: as §1

For another assay, the target named is CRX (Homo sapiens, UniProt O43186 1-299). The settings on record: protein: recombinant; tags: N-terminal GST; dsDNA, one strand shown. A digest of the protocol:
as §1

The next assay has as its target ETV1 (Homo sapiens, UniProt P50549 1-477). The settings on record: protein: recombinant; tags: N-terminal GST; dsDNA, one strand shown. A digest of the protocol:
as §1

In the next assay the target is T6, ERF (Homo sapiens, UniProt P50548 1-548).
T6 sequence: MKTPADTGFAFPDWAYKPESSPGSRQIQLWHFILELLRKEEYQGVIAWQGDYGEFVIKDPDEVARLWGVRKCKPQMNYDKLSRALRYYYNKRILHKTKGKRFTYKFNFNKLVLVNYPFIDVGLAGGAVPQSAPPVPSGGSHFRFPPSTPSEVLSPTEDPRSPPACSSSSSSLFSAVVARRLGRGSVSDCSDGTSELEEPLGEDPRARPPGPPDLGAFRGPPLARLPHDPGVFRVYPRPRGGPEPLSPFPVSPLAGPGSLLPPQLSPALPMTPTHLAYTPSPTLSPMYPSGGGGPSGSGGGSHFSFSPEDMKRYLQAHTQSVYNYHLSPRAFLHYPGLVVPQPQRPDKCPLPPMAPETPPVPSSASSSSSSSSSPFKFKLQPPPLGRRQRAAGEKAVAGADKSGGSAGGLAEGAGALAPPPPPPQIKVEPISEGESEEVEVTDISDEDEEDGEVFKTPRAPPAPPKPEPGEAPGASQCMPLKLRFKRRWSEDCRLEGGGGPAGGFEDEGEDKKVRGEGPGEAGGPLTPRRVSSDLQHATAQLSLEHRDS
Conditions: protein: recombinant; tags: N-terminal GST; dsDNA, one strand shown. A digest of the protocol: as §1

For a further assay, the target named is T7, ETV3L (Homo sapiens, UniProt Q6ZN32 1-361).
T7 sequence: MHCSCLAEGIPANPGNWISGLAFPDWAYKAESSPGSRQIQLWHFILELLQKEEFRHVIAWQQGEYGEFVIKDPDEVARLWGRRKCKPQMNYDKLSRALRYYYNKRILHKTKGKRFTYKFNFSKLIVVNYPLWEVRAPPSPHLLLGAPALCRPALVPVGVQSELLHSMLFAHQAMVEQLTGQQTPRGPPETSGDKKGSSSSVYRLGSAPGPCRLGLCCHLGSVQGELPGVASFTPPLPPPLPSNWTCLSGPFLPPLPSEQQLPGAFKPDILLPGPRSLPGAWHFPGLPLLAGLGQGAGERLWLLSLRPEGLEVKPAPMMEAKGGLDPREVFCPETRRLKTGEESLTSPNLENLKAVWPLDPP
Conditions: protein: recombinant; tags: N-terminal GST; dsDNA, one strand shown. A digest of the protocol: as §1

The target of the next assay is T8, ETS2 (Homo sapiens, UniProt P15036 1-469).
T8 sequence: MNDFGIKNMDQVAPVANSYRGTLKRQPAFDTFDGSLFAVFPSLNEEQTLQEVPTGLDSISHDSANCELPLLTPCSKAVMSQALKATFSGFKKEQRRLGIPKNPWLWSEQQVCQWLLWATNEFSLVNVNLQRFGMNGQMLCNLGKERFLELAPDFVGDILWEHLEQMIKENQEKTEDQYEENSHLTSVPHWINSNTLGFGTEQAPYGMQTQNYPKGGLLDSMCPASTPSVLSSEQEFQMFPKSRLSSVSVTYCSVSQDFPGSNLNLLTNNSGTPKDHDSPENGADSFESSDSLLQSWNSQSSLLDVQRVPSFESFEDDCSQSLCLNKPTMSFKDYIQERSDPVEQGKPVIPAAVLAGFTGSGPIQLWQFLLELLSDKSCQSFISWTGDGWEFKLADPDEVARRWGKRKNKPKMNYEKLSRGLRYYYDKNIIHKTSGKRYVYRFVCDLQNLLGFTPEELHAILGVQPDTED
Conditions: protein: recombinant; tags: N-terminal GST; dsDNA, one strand shown. A digest of the protocol: as §1

In a further assay the target is T9, SPDEF (Homo sapiens, UniProt O95238 1-335).
T9 sequence: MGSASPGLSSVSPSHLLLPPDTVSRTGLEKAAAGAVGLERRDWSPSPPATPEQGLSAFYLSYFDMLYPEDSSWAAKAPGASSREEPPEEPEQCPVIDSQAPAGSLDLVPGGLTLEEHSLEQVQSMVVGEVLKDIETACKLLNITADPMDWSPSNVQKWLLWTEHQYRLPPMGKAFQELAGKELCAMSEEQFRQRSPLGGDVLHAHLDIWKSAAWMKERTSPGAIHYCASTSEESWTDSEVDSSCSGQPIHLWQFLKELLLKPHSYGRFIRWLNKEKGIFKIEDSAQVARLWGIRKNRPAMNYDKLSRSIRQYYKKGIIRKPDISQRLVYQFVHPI
The settings on record: protein: recombinant; tags: N-terminal GST; dsDNA, one strand shown. A digest of the protocol:
as §1

The target of a further assay is T10, ETV7 (Homo sapiens, UniProt Q9Y603 1-341).
T10 sequence: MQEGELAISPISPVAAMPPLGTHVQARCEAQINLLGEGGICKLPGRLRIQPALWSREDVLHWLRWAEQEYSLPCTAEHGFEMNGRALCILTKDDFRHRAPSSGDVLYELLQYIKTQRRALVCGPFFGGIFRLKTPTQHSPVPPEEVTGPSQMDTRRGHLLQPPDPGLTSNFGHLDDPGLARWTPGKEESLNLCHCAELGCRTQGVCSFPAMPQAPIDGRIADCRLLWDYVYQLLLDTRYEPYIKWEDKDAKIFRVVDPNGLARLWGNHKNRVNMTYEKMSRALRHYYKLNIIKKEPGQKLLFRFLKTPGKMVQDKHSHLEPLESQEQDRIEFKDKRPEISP
Conditions: protein: recombinant; tags: N-terminal GST; dsDNA, one strand shown. A digest of the protocol: as §1

A further assay has as its target T11, ELF5 (Homo sapiens, UniProt Q9UKW6-2 1-255).
T11 sequence: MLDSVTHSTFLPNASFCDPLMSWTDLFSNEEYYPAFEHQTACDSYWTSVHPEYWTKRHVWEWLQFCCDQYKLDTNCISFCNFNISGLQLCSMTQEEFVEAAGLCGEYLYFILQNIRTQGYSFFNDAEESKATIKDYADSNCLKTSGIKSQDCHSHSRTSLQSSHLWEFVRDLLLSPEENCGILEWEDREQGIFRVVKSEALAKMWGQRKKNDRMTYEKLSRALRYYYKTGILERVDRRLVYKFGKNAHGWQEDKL
The settings on record: protein: recombinant; tags: N-terminal GST; dsDNA, one strand shown. A digest of the protocol: as §1

A further assay has as its target T12, ETV3 (Homo sapiens, UniProt P41162-2 1-143).
T12 sequence: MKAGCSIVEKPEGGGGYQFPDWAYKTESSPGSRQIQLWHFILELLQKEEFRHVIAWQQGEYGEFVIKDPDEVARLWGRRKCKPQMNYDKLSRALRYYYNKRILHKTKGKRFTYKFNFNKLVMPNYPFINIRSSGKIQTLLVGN
The settings on record: protein: recombinant; tags: N-terminal GST; dsDNA, one strand shown. A digest of the protocol:
as §1

A further assay deals with ETV6 (Homo sapiens, UniProt P41212 1-452). The settings on record: protein: recombinant; tags: N-terminal GST; dsDNA, one strand shown. In short, it runs like this: as §1
Sequence of ETV6 (P41212 whole entry): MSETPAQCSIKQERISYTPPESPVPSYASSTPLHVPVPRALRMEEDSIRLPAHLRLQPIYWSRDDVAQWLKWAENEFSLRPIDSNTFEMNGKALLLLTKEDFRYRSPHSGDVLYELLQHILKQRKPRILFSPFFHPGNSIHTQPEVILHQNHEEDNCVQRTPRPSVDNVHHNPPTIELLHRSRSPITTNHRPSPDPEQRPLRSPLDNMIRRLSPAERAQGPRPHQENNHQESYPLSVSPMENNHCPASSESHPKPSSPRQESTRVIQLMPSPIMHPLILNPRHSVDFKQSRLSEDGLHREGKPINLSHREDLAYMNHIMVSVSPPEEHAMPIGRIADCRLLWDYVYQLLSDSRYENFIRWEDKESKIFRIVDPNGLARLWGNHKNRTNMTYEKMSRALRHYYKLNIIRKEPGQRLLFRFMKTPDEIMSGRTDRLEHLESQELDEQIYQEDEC

Sequence of ETV5 (P41161 whole entry): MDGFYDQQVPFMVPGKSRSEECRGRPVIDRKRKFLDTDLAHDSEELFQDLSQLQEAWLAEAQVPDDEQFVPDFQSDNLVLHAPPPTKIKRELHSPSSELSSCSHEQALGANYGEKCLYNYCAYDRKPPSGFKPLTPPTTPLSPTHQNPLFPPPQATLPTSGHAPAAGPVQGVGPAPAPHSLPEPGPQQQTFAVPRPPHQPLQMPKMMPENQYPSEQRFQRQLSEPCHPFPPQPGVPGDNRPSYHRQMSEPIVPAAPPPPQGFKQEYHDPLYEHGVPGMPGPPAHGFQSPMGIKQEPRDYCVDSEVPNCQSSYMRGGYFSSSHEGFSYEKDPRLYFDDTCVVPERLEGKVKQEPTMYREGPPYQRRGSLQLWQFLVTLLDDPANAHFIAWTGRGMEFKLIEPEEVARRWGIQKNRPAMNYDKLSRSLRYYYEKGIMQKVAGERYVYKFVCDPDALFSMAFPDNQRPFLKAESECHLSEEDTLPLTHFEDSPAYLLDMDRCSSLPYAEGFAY
Sequence of ELF4 (Q99607 whole entry): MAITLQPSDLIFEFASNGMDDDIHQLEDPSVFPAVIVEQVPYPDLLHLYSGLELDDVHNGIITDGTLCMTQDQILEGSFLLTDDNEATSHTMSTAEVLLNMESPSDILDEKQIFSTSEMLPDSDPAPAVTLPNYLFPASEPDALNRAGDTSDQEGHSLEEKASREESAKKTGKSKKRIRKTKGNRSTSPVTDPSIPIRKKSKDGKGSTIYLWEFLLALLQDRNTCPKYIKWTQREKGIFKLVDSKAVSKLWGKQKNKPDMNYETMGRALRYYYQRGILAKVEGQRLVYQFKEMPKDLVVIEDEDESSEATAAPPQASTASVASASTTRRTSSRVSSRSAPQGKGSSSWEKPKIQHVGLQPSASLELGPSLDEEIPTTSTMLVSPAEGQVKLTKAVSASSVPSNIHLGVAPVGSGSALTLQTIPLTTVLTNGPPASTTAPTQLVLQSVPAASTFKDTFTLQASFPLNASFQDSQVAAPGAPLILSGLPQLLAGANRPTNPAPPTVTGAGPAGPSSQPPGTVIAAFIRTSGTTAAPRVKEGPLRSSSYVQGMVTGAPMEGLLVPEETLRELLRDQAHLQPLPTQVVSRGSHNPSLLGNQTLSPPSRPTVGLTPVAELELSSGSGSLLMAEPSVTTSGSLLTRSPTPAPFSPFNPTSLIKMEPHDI
Sequence of CRX (O43186 whole entry): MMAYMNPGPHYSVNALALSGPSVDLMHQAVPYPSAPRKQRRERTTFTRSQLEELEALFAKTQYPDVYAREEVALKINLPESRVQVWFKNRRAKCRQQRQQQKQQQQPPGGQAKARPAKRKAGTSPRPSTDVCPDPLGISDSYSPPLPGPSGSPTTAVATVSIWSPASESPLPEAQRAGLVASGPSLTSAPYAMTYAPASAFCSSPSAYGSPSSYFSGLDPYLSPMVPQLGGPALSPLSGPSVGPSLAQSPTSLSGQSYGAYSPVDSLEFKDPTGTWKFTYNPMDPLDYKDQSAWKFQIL
Sequence of HSF1 (Q00613 whole entry): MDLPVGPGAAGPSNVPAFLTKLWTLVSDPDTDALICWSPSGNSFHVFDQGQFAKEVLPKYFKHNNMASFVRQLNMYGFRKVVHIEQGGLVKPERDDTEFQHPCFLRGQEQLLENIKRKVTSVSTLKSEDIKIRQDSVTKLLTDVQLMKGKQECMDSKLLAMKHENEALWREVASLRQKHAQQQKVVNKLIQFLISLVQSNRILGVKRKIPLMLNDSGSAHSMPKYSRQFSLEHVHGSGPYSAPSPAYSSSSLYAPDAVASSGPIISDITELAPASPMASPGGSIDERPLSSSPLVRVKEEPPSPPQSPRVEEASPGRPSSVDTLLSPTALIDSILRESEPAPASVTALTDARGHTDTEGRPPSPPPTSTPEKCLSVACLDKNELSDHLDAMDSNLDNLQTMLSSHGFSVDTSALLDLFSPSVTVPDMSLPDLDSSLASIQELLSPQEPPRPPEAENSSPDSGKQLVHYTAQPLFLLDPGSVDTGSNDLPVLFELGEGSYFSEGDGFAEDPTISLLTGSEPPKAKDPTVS
Sequence of ETV1 (P50549 whole entry): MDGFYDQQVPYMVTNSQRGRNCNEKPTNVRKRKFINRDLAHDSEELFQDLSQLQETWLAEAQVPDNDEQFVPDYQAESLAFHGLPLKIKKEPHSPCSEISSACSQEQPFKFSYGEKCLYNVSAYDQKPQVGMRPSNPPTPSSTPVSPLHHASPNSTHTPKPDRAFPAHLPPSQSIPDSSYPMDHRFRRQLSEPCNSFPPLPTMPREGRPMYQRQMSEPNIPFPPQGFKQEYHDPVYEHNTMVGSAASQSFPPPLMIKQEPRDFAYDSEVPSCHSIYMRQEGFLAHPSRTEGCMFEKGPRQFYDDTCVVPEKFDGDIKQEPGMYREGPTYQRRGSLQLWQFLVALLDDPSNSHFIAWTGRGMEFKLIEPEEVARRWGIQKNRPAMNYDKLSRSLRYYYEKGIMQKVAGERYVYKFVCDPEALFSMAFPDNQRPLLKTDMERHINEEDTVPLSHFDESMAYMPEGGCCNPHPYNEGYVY

As to AAGATG, the binding signal with FEV was 1.01 fold enrichment (6-mer frequency, TF over GST control); with ETV5 it was 1.14 fold enrichment (6-mer frequency, TF over GST control); with HSF1, 1.19 fold enrichment (6-mer frequency, TF over GST control); in the assay with SPIC it was 1.1 fold enrichment (6-mer frequency, TF over GST control); in the assay with ELF4, 1.24 fold enrichment (6-mer frequency, TF over GST control); with ELK4 it was 1.22 fold enrichment (6-mer frequency, TF over GST control). For the same sequence, the binding signal is 1.13 fold enrichment (6-mer frequency, TF over GST control) in the assay with ETV2; 1.19 fold enrichment (6-mer frequency, TF over GST control) with ELF3; 1.27 fold enrichment (6-mer frequency, TF over GST control) with CRX; 1.12 fold enrichment (6-mer frequency, TF over GST control) in the assay with ETV1; 1.18 fold enrichment (6-mer frequency, TF over GST control) with ERF; 1.12 fold enrichment (6-mer frequency, TF over GST control) with ETV3L. The binding signal with ETS2 is 1.16 fold enrichment (6-mer frequency, TF over GST control); with SPDEF it was 1.1 fold enrichment (6-mer frequency, TF over GST control); with ETV7, 1.12 fold enrichment (6-mer frequency, TF over GST control); with ELF5 it was 1.14 fold enrichment (6-mer frequency, TF over GST control); in the assay with ETV3, 1.09 fold enrichment (6-mer frequency, TF over GST control); in the assay with ETV6, 1.2 fold enrichment (6-mer frequency, TF over GST control).

The values are drawn from publication PMC7862700, “An all-to-all approach to the identification of sequence-specific readers for epigenetic DNA modifications on cytosine”.
